Read-out in assay [1]: TIMP metallopeptidase inhibitor 2 (TIMP2), TIMP2 (gene 7077)
The assay is described as follows: BSK_KF3CT_TIMP2: BioMAP Diversity Plus: KF3CT Assay for TIMP metallopeptidase inhibitor 2 (TIMP2) Biomarker Activity (AID 2283071). As to conditions: primary human keratinocytes with fibroblasts; actives raise or lower the signal. Put shortly: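 Human primary keratinocyte/foreskin fibroblast co-culture dosed with chemical and sampled at 24 h. TIMP-2 levels quantified by ELISA; bidirectional fitting against DMSO negative control as baseline.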

Read-out in assay [2]: Transforming growth factor beta 1 (TGFb1), TGFB1 (gene 7040)
The assay is described as follows: BSK_KF3CT_TGFb1: BioMAP Diversity Plus: KF3CT Assay for Transforming growth factor beta 1 (TGFb1) Biomarker Activity (AID 2283072). The following applies: primary human keratinocytes with fibroblasts; actives raise or lower the signal. In outline: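 Human keratinocyte plus foreskin fibroblast primary co-culture, dosed with chemical for 24 h. TGF-b1 quantified by ELISA. Activity fitted bidirectionally against DMSO negative control as baseline.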

Read-out in assay [3]: C-C motif chemokine 2 (Homo sapiens) (UniProt P13500)
The assay is described as follows: BSK_KF3CT_MCP1: BioMAP Diversity Plus: KF3CT Assay for Monocyte Chemoattractant Protein 1 (MCP1/CCL2) Biomarker Activity (AID 2283073). The following applies: primary human keratinocytes with fibroblasts; actives raise or lower the signal. Put shortly: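 Keratinocytes and foreskin fibroblasts were co-cultured, dosed with chemical, and sampled 24 h later. MCP-1 was quantified by ELISA, and the endpoint was analyzed with bidirectional fitting using DMSO as negative control.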

Read-out in assay [4]: Matrix Metallopeptidase 9 (MMP9), MMP9 (gene 4318)
The assay is described as follows: BSK_KF3CT_MMP9: BioMAP Diversity Plus: KF3CT Assay for Matrix Metallopeptidase 9 (MMP9) Biomarker Activity (AID 2283074).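 On AC50: MMP9 protein level quantified by ELISA in the co-culture.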 The following applies: primary human keratinocytes with fibroblasts; actives raise or lower the signal. Put shortly:
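Human keratinocyte/foreskin fibroblast co-culture; compound added; 24 h; MMP-9 by ELISA; bidirectional fit vs DMSO baseline.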

Read-out in assay [5]: urokinase plasminogen activator (uPA), PLAU (gene 5328)
The experiment in a line: BSK_KF3CT_uPA: BioMAP Diversity Plus: KF3CT Assay for urokinase plasminogen activator (uPA) Biomarker Activity (AID 2283075). As to conditions: primary human keratinocytes with fibroblasts; actives raise or lower the signal. In outline: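 ELISA readout of uPA, analyzed for signal gain or loss relative to DMSO, from a human primary keratinocyte–foreskin fibroblast co-culture measured 24 h after chemical treatment.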

Read-out in assay [6]: E-selectin (Homo sapiens) (UniProt P16581)
The assay is described as follows: BSK_LPS_Eselectin: BioMAP Diversity Plus: LPS Assay for Eselectin Biomarker Activity (AID 2283077). The following applies: primary human HUVEC with PBMC; actives raise or lower the signal. In outline: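 Signal of E-selectin, detected by ELISA, served as the endpoint; cells were umbilical vein endothelium with PBMC, read 24 h after treatment. DMSO defined baseline, and both increases and decreases were fitted.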

Read-out in assay [7]: Interleukin-8 (IL8), CXCL8 (gene 3576)
The experiment in a line: BSK_LPS_IL8: BioMAP Diversity Plus: LPS Assay for Interleukin-8 (IL8) Biomarker Activity (AID 2283078). The following applies: primary human HUVEC with PBMC; actives raise or lower the signal. Put shortly: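 Endothelial cells and PBMC from human donors are co-cultured, treated with chemicals and LPS, then assayed for IL-8 by ELISA after 24 h. Parallel SRB staining (0.1% SRB after 10% TCA fixation, 560 nm) flags cytotoxicity.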

The nature of assay [8]: BSK_LPS_SRB: Viability Assessment in the BioMAP Diversity Plus: LPS Assay (AID 2283079).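 Further: total protein by sulforhodamine B absorbance as a cytotoxicity measure; measured one day after compound addition; fitted in both directions against DMSO so loss or gain of signal counts.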 As to conditions: primary human HUVEC with PBMC. Put shortly: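 Overt cytotoxicity was gauged by sulforhodamine B total-protein staining in a primary human vascular endothelial and mononuclear cell co-culture 24 h post-dosing. Activity was fitted in both directions relative to DMSO.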

Read-out in assay [9]: Monocyte Chemoattractant Protein-1 (MCP1), CCL2 (gene 6347)
The experiment in a line: BSK_LPS_MCP1: BioMAP Diversity Plus: LPS Assay for Monocyte Chemoattractant Protein-1 (MCP1) Biomarker Activity (AID 2283081).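 On AC50: secreted MCP-1 protein quantified by ELISA in culture supernatant.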 As to conditions: primary human HUVEC with PBMC; actives raise or lower the signal. In outline:
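LPS-stimulated HUVEC/PBMC co-culture; chemical, 24 h; MCP-1 by ELISA; bidirectional fit vs DMSO; cytotoxicity via SRB (0.1% stain, 10% TCA fix, 560 nm) in parallel wells.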

Assay [10] in a line: BSK_LPS_PGE2: BioMAP Diversity Plus: LPS Assay for Prostaglandin E2 (PGE2) Biomarker Activity (AID 2283082).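 On AC50: secreted prostaglandin E2 measured by ELISA in LPS-stimulated co-culture.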 As to conditions: primary human HUVEC with PBMC; actives raise or lower the signal. In outline:
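HUVEC plus PBMC co-culture stimulated with LPS; secreted PGE2 quantified by ELISA 24 h after chemical dosing. Activity fitted bidirectionally against DMSO as negative control and baseline; parallel SRB total-protein staining served as cytotoxicity check.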

Read-out in assay [11]: Macrophage colony-stimulating factor (MCSF), CSF1 (gene 1435)
The assay is described as follows: BSK_LPS_MCSF: BioMAP Diversity Plus: LPS Assay for Macrophage colony-stimulating factor (MCSF) Biomarker Activity (AID 2283083). As to conditions: primary human HUVEC with PBMC; actives raise or lower the signal. In outline: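 Compound is added to a human vascular primary co-culture of umbilical vein endothelium and blood mononuclear cells. After 24 h, M-CSF is quantified by ELISA. Signal changes are fitted in both directions against DMSO.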

Read-out in assay [12]: Tissue Factor, F3 (gene 2152)
The assay is described as follows: BSK_LPS_TissueFactor: BioMAP Diversity Plus: LPS Assay for Tissue Factor Biomarker Activity (AID 2283084). As to conditions: primary human HUVEC with PBMC; actives raise or lower the signal. In outline: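 In this co-culture system of umbilical vein endothelium with PBMC, stimulated with LPS, cell-surface CD142 is detected by ELISA at 24 h. Endpoint values derive from bidirectional fitting, DMSO serving as baseline.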

Read-out in assay [13]: Tumor necrosis factor (Homo sapiens) (UniProt P01375)
The experiment in a line: BSK_LPS_TNFa: BioMAP Diversity Plus: LPS Assay for Tumour Necrosis Factor alpha (TNFa) Biomarker Activity (AID 2283085). The following applies: primary human HUVEC with PBMC; actives raise or lower the signal. Put shortly:
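Human umbilical vein endothelial cells co-cultured with PBMC were exposed to test chemical and TNFa measured by ELISA 24 h after dosing. Bidirectional curve fitting was done relative to DMSO as negative control and baseline.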

Read-out in assay [14]: Vascular cell adhesion molecule 1 (VCAM1), VCAM1 (gene 7412)
The assay is described as follows: BSK_LPS_VCAM1: BioMAP Diversity Plus: LPS Assay for Vascular cell adhesion molecule 1 (VCAM1) Biomarker Activity (AID 2283086). As to conditions: primary human HUVEC with PBMC; actives raise or lower the signal. Put shortly:
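Human umbilical vein endothelial cells co-cultured with peripheral blood mononuclear cells under LPS stimulation were exposed to test chemical for 24 h. VCAM-1 levels were then measured by ELISA, with bidirectional curve fitting relative to DMSO as negative control and baseline.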

Read-out in a further assay: CD38, CD38 (gene 952)
The assay is described as follows: BSK_SAg_CD38: BioMAP Diversity Plus: SAg Assay for CD38 Biomarker Activity (AID 2283087). As to conditions: primary human HUVEC with PBMC; actives raise or lower the signal. In outline: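 Fluorescence ELISA of cell-surface CD38 served as the read-out, with either increase or decrease fitted against DMSO controls. Cells were a human umbilical vein endothelium plus PBMC co-culture under SEB/TSST-1 stimulation, measured 24 h after dosing.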

Read-out in assay [15]: CD40, CD40 (gene 958)
The assay is described as follows: BSK_SAg_CD40: BioMAP Diversity Plus: SAg Assay for CD40 Biomarker Activity (AID 2283088). The following applies: primary human HUVEC with PBMC; actives raise or lower the signal. In outline: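 Fluorescence ELISA read-out of CD40 from umbilical vein endothelium plus peripheral blood mononuclear cells, sampled 24 h after dosing. Values come from bidirectional curve fitting with DMSO as baseline.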

Read-out in the next assay: CD69, CD69 (gene 969)
The assay is described as follows: BSK_SAg_CD69: BioMAP Diversity Plus: SAg Assay for CD69 Biomarker Activity (AID 2283089).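 On AC50: cell surface CD69 protein quantified by ELISA with fluorescence detection.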 The following applies: primary human HUVEC with PBMC; actives raise or lower the signal. Put shortly:
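Endothelial/PBMC co-culture; chemical added; 24 h incubation; CD69 ELISA with fluorescence detection; bidirectional fit vs DMSO.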

Read-out in assay [16]: Monocyte Chemoattractant Protein-1 (MCP1), CCL2 (gene 6347)
The experiment in a line: BSK_SAg_MCP1: BioMAP Diversity Plus: SAg Assay for Monocyte Chemoattractant Protein-1 (MCP1) Biomarker Activity (AID 2283090). As to conditions: primary human HUVEC with PBMC; actives raise or lower the signal. In outline:
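MCP-1 levels in the endothelial–PBMC SAg co-culture were quantified by ELISA at 24 h post-dosing; both increases and decreases versus DMSO scored. Cytotoxicity monitored by SRB total protein in parallel cultures.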

Read-out in assay [17]: CD40, CD40 (gene 958)
The experiment in a line: BSK_LPS_CD40: BioMAP Diversity Plus: LPS Assay for CD40 Biomarker Activity (AID 2283076). As to conditions: primary human HUVEC with PBMC; actives raise or lower the signal. Put shortly:
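CD40 signal, measured by ELISA, is fitted in both directions relative to DMSO vehicle. The system is an LPS-driven human vascular primary co-culture of endothelial cells and PBMC, sampled 24 h after compound addition.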

Active and inactive are the calls of the source. How the source made its calls: active means hit-call score of the fitted dose curve at least 0.9, where 1 is the maximum; inactive means score below 0.9.

Tumor necrosis factor (Homo sapiens), sequence (P01375 whole entry, looked up): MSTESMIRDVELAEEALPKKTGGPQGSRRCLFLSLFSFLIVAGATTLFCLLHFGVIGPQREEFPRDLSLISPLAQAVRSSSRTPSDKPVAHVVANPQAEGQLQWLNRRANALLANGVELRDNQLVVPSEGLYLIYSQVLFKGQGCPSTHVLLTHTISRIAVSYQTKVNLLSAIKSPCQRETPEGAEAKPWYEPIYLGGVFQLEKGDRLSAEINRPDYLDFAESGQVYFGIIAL
E-selectin (Homo sapiens), sequence (P16581 whole entry, looked up): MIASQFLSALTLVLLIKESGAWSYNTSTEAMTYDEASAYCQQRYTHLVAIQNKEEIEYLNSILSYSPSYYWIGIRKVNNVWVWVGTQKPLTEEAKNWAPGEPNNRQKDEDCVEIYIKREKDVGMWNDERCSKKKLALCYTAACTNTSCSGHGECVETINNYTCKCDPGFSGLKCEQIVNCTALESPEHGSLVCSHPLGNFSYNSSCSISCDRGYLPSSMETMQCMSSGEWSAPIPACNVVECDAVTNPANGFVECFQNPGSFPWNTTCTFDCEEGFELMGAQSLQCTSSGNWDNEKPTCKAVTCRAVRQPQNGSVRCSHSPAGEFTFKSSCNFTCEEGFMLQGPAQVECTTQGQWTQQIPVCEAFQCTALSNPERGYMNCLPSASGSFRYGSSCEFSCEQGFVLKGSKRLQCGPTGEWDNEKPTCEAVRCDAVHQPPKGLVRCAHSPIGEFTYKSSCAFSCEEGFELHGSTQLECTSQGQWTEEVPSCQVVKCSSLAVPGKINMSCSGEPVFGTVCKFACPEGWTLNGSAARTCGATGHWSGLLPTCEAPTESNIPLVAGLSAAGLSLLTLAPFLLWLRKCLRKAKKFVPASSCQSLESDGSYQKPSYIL

With `CC(=O)OCC=C(C)CCC=C(C)CCC=C(C)C`, the outcome in assay [1], in assay [2], in assay [3], in assay [4], in [5] and in [6] was inactive. The outcome in assay [7], in assay [8], in assay [9], in assay [10], in [11] and in assay [12] was inactive. The outcome in [13] was “inactive”; in assay [14], “inactive”; with CD38, CD38 (gene 952), “inactive”; with CD40, CD40 (gene 958) [15], “inactive”; with CD69, CD69 (gene 969), “inactive”; in assay [16], “inactive”.
In the case of `C#C[C@]1(O)CC[C@H]2[C@@H]3CCc4cc(O)ccc4[C@H]3CC[C@@]21C`, the outcome in assay [1], in assay [2], in [3], in [4], in assay [5] and in assay [6] was inactive. Also, the outcome in [10] is “inactive”; in [11] it was “inactive”; in assay [12], “inactive”; in assay [13], “inactive”; with CD38, CD38 (gene 952), “inactive”; in the assay with CD40, CD40 (gene 958) [15], “inactive”. The outcome with CD69, CD69 (gene 969) was inactive. Besides, the AC50 in assay [7] was 31.2 µM (active); in [8] it was 9.58 µM (active); in assay [9] it was 6.83 µM (active); in [14], 6.47 µM (active); in assay [16] it was 5.56 µM (active).
As for `CC(C)(C)c1cccc(O)c1`, the outcome in assay [1] was “inactive”; in assay [2], “inactive”; in assay [3], “inactive”; in assay [4] it was “inactive”; in assay [5] it was “inactive”; in the assay with CD40, CD40 (gene 958) [17] it was “inactive”. The outcome in assay [6], in [7], in assay [8], in [9], in assay [10] and in assay [11] was inactive. In addition, the outcome in assay [12] was “inactive”; in assay [13] it was “inactive”; in [14] it was “inactive”; in the assay with CD38, CD38 (gene 952), “inactive”; with CD40, CD40 (gene 958) [15], “inactive”; with CD69, CD69 (gene 969), “inactive”. The outcome in assay [16] was inactive.
Consider `C=C1CC/C=C(\C)CC[C@@H]2[C@@H]1CC2(C)C`, for which the AC50 in assay [1] was 10.8 µM (active); in assay [2], 20 µM (active); in assay [3], 4.87 µM (active); in assay [4], 20 µM (active); in assay [5], 34.5 µM (active); in assay [6], 21.2 µM (active). Further, the AC50 is 36.3 µM (active) in assay [8]; 3.97 µM (active) in assay [10]; 31.6 µM (active) in assay [11]; 5.05 µM (active) in [12]; 29.4 µM (active) in [14]; 30.7 µM (active) with CD38, CD38 (gene 952). For the same compound, the AC50 in the assay with CD40, CD40 (gene 958) [15] was 31.7 µM (active); with CD69, CD69 (gene 969), 32.8 µM (active); in assay [16], 34.4 µM (active). Moreover, the result in assay [7], in assay [9] and in assay [13] was inactive.
For `CC(C)Cc1ccc(C(C)C(=O)O)cc1` (configuration not stated), the outcome in assay [1] was “inactive”; in assay [2], “inactive”; in [3], “inactive”; in [4] it was “inactive”; in assay [5], “inactive”; in the assay with CD40, CD40 (gene 958) [17] it was “inactive”. Also, the outcome in assay [6], in assay [7], in [8], in assay [9], in assay [11] and in assay [12] was inactive. For the same compound, the outcome was “inactive” in assay [13]; “inactive” in assay [14]; “inactive” with CD38, CD38 (gene 952); “inactive” with CD40, CD40 (gene 958) [15]; “inactive” with CD69, CD69 (gene 969); “inactive” in assay [16]. In assay [10], the AC50 is 0.897 µM (active).

The values are drawn from PubChem BioAssay (EPA / NIEHS).
